Results filed as inconclusive are left out. Activity calls are given as the source filed them. Unless noted, the call rests on the fitted dose curve; in most records, active means well fitted curve in the direction sought with a large enough effect; inconclusive means small, poorly fitted or top-dose-only effect, or another doubt; inactive means no such curve, though single readings can be large; an effect the other way counts as inactive or inconclusive.
Key:
[1] = AP1 Signaling Pathway (AID 357; active means well fitted curve in either direction with a large enough effect, not every such curve was filed as active; further: on the % scale 0 is the no-effect control and ±100 the full control effect); details: ME-180 AP-1-bla reporter, EGF-induced, beta-lactamase ratio, 5 h; at 38 µM (top of the series)
Method in brief: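 ME-180 cells with beta-lactamase reporter under AP-1 response element, stimulated with EC50 EGF; compounds tested in titration series, 5 h at 37 °C. CCF4 substrate added 2.5 h at room temperature; 460/530 nm emission ratio gave %activity and AC50.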

[2] = biological target: Cytochrome P450 1A2 (Homo sapiens) (UniProt P05177); assay: p450-cyp1a2 (AID 410; calls by dose curve; further: potency means the concentration at half of the fitted maximal effect)
Method in brief: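 Human CYP1A2 (20nM) demethylated Luciferin-ME at its Km (100uM) in 100mM KPO4. After 10 min compound preincubation, NADPH regeneration ran the reaction 60 min at room temperature. Luciferin was read by luminescence, normalized to 57 uM furafylline.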

[3] = NFAT Signaling Pathway (AID 444; active means well fitted curve in either direction with a large enough effect, not every such curve was filed as active;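 further: carbachol stimulus at about its EC50 of 1 µM final; on the % scale 0 is the no-effect control and ±100 the full control effect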); details: Jurkat NFAT-bla M1, carbachol, beta-lactamase ratio, 5 h; at 38 µM (top of the series)
Method in brief: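 Jurkat cells carrying an NFAT-driven β-lactamase reporter and co-transfected muscarinic M1 receptor were treated with compound plus carbachol (1 uM final, an EC50 level) for 5 h at 37 °C. CCF4 loading followed for 1 h at RT; 460/530 nm ratio gave %activity.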

[4] = Stat Signaling Pathway (AID 446; active means well fitted curve in either direction with a large enough effect, not every such curve was filed as active;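 further: ME-180 cervical cancer cells given 40 pM IL-6 alongside compound; SIE-controlled beta-lactamase reporter measured as 460/530 nm FRET emission ratio; on the % scale 0 is the no-effect control and ±100 the full control effect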); details: ME-180 SIE beta-lactamase reporter, IL-6 stimulated, 5 h; at 38 µM (top of the series)
Method in brief: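 ME-180 SIE-bla cells; overnight plating; cpd + IL-6 40 pM, 5 h, 37 C; LiveBLAzer 2.5 h RT; 460/530 nm emission ratio. Normalized to 300 pM IL-6 and 125 nM JAK inhibitor controls.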

[5] = biological target: Glucocorticoid receptor (Homo sapiens) (UniProt P04150); assay: GR-GFP Redistribution (AID 450;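 active means compounds whose dose series gives a full or clear partial fitted curve of increased nuclear translocation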; further: potency means the concentration at half of the fitted maximal effect); details: U2OS GR-GFP nuclear translocation, laser cytometry, 2 h
[6] = biological target: Glucocorticoid receptor (Homo sapiens) (UniProt P04150); assay: GR-EFC Redistribution (AID 451; calls by dose curve; further: potency means the concentration at half of the fitted maximal effect); details: CHO-K1 GR-EFC translocation, beta-gal luminescence, 2 h
Method in brief: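 CHO-K1 cells stably expressing nuclear-localized β-gal enzyme acceptor and GR fused C-terminally to the enzyme donor fragment; ligand-driven nuclear translocation restores β-gal by complementation. Compounds titrated up to 46 uM final, 2 h at 37 °C; luminescence read.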

[7] = biological target: Mitogen-activated protein kinase 10 (Mus musculus) (UniProt Q61831); assay: JNK3 AlphaScreen Assay (AID 530; active means well fitted curve in either direction with a large enough effect, not every such curve was filed as active;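 further: kinase came from lysate of stimulated human HepG2 cells; signal reports phosphorylation of biotinylated GST-cJun 1-79 at Ser73 with 10 µM ATP; on the % scale 0 is the no-effect control and ±100 the full control effect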)
Method in brief: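 JNK3 came from HepG2 lysates pre-activated with IL-1beta and TNF-alpha and phosphorylated biotinylated GST-cJun (1-79) at 10 uM ATP, pH 7.6, room temperature. Compounds were titrated. AlphaScreen signal used anti-phospho-cJun (Ser73) antibody.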

[8] = biological target: 3',5'-cyclic-AMP phosphodiesterase 4B (Homo sapiens) (UniProt Q07343); assay: qHTS Assay for Inhibitors of PDE-IV (AID 607; active means well fitted activation curve with a large enough effect in the main read-out, with a control signal flat, not every such curve was filed as active; further: % of control where 0% means no effect)
Method in brief: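 ACTOne HEK293 cells carry a modified cAMP-gated CNG channel and express endogenous PDE4; plated 1000 cells/well, compounds up to 22.9 uM final. Membrane-potential dye fluorescence (ex 535/em 590) was read; parental cells received 10 uM forskolin + 100 uM RO 20-1724.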

[9] = biological target: Guanine nucleotide-binding protein G(i) subunit alpha-1 (Homo sapiens) (UniProt P63096); assay: qHTS Assay for Inhibitors of RGS12 GoLoco Motif Activity (Green Fluorophore) (AID 879);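 further: 0% = labeled peptide with Gαi1 and full inhibition = labeled peptide alone without protein; negative values mean loss of peptide binding seen as reduced polarization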
Method in brief: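 Fluorescence polarization assay: 50 nM Gαi1 with 10 nM FITC-labeled RGS12 GoLoco peptide in 10 mM Tris pH 7.5, 150 mM NaCl, 0.1 mM GDP, 0.05% NP40, 10 min at room temperature with compound.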

[10] = biological target: Cytochrome P450 3A4 (Homo sapiens) (UniProt P08684); assay: qHTS Assay for Activators of Cytochrome P450 3A4 (AID 885); further: nearly all actives have a fitted effect of over 65% in size
Method in brief: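 20nM CYP3A4 + 25uM Luciferin-PPXE (=KM), 200mM KPO4; cpd 10 min RT; NADPH regen, 60 min RT; stop w/ detection buffer, 20 min; luminescence. Normalized to 57 uM ketoconazole.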

[11] = biological target: Muscarinic acetylcholine receptor M1 (Rattus norvegicus) (UniProt P08482); assay: qHTS Assay for Antagonists of Acetylcholine Muscarinic M1 Receptor: Kinetic Measurement of Intracellular Calcium Response (AID 943);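 further: Fluo-4 calcium signal as peak divided by basal fluorescence over 4 min; nearly all actives have a fitted effect of over 75% in size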
Method in brief: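 CHO cells stably expressing rat M1 were loaded with no-wash Fluo-4 dye for 1 h at 37C, pre-incubated 10 min with compound, then challenged with EC80 carbachol (100 nM final); kinetic calcium read 4 min, peak/basal ratio.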

[12] = biological target: Muscarinic acetylcholine receptor M1 (Rattus norvegicus) (UniProt P08482); assay: qHTS Assay for Antagonists of Acetylcholine Muscarinic M1 Receptor: Measurement of IP-One Response (AID 944); further: nearly all actives have a fitted effect of over 75% in size
Method in brief: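 CHO cells expressing rat M1 receptor, recovered overnight, were pre-incubated 10 min with compound, then stimulated 30 min with carbachol at EC80 (200 nM) in LiCl-containing buffer, pH 7.4. IP1 accumulation was read by HTRF (620/665 nm).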

[13] = biological target: Pyruvate kinase (Leishmania mexicana) (UniProt Q27686); assay: qHTS Validation Assay for Inhibitors of Leishmania Mexicana Pyruvate Kinase (AID 945);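 further: 0% = DMSO only neutral control wells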
Method in brief: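 Eight-point qHTS titrations; enzyme 0.2 nM LmPYK (E451W mutant); substrates 0.5 mM PEP, 0.1 mM ADP; 7 mM MgCl2; 1 h room temperature; PKLight luminescence normalized to neutral control.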

[14] = biological target: Pyruvate kinase PKM (Homo sapiens) (UniProt P14618); assay: qHTS Assay for Activators of Human Muscle Pyruvate Kinase (AID 954; active means well fitted curve in the direction sought with a large enough effect, not every such curve was filed as active;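 further: 0% = uninhibited enzyme and -100% = no enzyme or full thiadiazolimine inhibition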)
Method in brief: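 Luminescence from a luciferase ATP-detection/stop reagent reported PKM2 activity. Reactions contained 0.1 nM purified human enzyme, 0.5 mM PEP, 0.1 mM ADP and 7 mM MgCl2 at pH 7.2, run 1 h at RT.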

[15] = biological target: Alpha-galactosidase A (Homo sapiens) (UniProt P06280); assay: Counterscreen for Glucocerebrosidase Inhibitors: qHTS Assay for Human alpha-Galactosidase at pH 4.5 (AID 992); further: 0% is about no effect
Method in brief: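 Enzyme at 2 nM final was combined with compound (0.7 nM to 77 uM) and 80 uM 4-methylumbelliferyl alpha-D-galactopyranoside in 50 mM citric acid, 0.005% Tween-20, pH 4.5. After 20 min at room temperature, fluorescence was read (Ex 365/Em 440 nm); AC50 came from Hill fits.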

[16] = biological target: alpha-glucosidase (Oryza sativa, rice) (UniProt Q653V4); assay: Counterscreen for Glucocerebrosidase Inhibitors: qHTS Assay for Rice alpha-Glucosidase at pH 5.0 (AID 997);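 further: 0% = full activity with enzyme and -100% = basal without enzyme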
Method in brief: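 Rice alpha-glucosidase (4 nM final) with 400 uM 4-methylumbelliferyl-alpha-D-glucopyranoside in citrate buffer pH 5.0, 20 min at room temperature, stopped at pH 10; fluorescence 365/440 nm, compounds 0.7 nM–77 uM, AC50 from Hill fits.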

[17] = qHTS Assay for Lipid Storage Modulators (AID 1519; calls by dose curve); details: Drosophila S3 cells, BODIPY lipid droplet/cell ratio, laser cytometry, cells loaded with oleic acid
Method in brief: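 Cells seeded at 5,000 per well were treated with compounds over a concentration series and loaded with oleic acid (400 uM, as added). Lipid droplet fluorescence (488 nm excitation, 500-530 nm channel) was read by laser-scanning cytometry and normalized to 20 uM Triacsin C.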

Chain of Glucocorticoid receptor (Homo sapiens) (P04150 whole entry, looked up, the tested form may be a part): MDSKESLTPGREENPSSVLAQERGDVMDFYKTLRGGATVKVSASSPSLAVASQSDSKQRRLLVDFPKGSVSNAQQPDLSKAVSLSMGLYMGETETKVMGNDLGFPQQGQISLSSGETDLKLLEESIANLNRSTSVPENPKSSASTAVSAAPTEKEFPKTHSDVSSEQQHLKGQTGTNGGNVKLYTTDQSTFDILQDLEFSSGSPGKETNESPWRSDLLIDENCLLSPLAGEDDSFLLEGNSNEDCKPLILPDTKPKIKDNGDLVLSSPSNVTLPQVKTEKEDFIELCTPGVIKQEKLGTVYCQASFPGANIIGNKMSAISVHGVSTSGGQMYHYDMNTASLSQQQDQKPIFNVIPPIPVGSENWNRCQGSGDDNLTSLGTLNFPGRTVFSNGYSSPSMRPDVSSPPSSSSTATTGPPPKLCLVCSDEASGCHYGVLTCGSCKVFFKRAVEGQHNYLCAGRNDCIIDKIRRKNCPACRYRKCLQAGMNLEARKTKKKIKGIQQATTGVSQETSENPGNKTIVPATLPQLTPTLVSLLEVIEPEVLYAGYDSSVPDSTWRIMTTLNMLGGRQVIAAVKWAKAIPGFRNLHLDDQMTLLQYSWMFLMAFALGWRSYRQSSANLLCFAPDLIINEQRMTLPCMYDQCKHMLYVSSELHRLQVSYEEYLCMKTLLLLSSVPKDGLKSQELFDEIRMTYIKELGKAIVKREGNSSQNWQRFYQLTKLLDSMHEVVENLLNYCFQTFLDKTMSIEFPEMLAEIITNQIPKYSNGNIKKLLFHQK
Chain of Muscarinic acetylcholine receptor M1 (Rattus norvegicus) (P08482 whole entry, looked up): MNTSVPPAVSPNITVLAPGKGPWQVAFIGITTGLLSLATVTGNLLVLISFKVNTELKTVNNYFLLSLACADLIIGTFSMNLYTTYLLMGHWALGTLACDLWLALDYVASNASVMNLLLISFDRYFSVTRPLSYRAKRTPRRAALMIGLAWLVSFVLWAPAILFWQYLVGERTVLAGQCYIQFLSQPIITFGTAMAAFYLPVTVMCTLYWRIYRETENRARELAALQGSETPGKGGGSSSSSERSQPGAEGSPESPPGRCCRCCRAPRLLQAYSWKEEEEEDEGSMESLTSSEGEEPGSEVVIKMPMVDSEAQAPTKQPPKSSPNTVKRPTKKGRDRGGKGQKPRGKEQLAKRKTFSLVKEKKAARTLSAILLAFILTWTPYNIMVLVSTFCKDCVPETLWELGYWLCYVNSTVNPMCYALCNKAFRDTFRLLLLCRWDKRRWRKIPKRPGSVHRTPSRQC
Chain of Cytochrome P450 3A4 (Homo sapiens) (P08684 whole entry, looked up): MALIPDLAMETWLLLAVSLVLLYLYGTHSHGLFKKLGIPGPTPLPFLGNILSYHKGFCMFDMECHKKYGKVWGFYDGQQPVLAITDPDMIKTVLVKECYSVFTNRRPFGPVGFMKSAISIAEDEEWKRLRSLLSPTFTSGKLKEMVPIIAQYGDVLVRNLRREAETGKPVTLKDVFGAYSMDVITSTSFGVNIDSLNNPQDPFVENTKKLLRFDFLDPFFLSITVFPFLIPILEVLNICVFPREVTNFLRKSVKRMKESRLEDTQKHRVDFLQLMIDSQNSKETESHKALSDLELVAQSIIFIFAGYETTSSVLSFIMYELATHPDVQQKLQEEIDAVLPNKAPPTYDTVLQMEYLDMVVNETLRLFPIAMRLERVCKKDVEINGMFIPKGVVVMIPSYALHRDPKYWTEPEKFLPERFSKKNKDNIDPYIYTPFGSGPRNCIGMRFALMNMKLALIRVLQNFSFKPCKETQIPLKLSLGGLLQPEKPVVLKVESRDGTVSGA
Chain of Guanine nucleotide-binding protein G(i) subunit alpha-1 (Homo sapiens) (P63096 whole entry, looked up): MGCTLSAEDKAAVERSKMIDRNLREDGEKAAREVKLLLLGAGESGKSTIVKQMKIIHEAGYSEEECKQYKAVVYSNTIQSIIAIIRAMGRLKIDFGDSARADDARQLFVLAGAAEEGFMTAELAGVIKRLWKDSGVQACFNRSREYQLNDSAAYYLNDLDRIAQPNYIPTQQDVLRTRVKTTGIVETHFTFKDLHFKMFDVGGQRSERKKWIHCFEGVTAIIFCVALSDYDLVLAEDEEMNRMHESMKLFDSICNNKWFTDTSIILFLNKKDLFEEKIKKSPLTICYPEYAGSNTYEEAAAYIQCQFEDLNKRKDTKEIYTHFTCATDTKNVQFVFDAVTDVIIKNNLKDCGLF
Chain of Cytochrome P450 1A2 (Homo sapiens) (P05177 whole entry, looked up): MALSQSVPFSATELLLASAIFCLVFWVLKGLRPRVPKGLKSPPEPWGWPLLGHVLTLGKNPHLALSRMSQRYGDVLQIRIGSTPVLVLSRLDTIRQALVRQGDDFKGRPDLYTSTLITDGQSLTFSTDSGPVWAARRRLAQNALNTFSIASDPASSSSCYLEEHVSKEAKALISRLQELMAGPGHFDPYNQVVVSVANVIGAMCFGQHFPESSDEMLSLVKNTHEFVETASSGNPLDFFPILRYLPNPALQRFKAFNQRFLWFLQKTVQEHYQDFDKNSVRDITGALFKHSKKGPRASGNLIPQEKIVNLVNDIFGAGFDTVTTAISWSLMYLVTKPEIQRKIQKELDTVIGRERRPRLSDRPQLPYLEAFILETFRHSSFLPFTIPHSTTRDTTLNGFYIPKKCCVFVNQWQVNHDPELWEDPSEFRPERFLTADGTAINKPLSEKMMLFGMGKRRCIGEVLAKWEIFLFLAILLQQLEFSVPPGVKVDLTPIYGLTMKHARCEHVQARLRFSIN
Chain of Alpha-galactosidase A (Homo sapiens) (P06280 whole entry, looked up): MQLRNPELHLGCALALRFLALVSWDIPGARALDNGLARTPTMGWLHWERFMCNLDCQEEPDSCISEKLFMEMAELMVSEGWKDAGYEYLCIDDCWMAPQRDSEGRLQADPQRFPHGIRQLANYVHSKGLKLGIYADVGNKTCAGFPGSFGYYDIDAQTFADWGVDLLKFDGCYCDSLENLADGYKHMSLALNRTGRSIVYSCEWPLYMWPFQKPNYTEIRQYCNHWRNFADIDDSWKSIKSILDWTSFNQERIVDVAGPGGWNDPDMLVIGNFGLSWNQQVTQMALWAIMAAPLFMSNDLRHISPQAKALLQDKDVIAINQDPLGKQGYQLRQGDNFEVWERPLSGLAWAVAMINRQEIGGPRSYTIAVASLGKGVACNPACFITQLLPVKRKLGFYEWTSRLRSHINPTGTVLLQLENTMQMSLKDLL
Chain of 3',5'-cyclic-AMP phosphodiesterase 4B (Homo sapiens) (Q07343 whole entry, looked up): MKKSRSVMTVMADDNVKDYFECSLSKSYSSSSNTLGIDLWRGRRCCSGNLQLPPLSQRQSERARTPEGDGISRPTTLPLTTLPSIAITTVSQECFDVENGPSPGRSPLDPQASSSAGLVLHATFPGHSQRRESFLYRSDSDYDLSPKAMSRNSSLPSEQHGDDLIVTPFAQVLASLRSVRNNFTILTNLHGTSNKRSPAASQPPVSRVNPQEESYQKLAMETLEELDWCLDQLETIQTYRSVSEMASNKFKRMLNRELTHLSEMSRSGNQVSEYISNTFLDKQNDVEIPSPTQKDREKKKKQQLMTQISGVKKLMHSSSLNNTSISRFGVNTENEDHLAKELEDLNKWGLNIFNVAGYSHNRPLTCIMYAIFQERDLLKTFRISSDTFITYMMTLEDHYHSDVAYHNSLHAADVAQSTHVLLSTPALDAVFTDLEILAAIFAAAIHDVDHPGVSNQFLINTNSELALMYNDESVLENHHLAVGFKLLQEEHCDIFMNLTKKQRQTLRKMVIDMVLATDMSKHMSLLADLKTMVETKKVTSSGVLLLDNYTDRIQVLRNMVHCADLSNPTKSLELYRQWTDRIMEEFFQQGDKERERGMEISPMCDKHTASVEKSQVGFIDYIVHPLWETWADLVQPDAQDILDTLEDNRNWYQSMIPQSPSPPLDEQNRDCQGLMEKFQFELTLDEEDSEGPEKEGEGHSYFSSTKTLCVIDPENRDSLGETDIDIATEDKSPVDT
Chain of Pyruvate kinase (Leishmania mexicana) (Q27686 2-499 E452W): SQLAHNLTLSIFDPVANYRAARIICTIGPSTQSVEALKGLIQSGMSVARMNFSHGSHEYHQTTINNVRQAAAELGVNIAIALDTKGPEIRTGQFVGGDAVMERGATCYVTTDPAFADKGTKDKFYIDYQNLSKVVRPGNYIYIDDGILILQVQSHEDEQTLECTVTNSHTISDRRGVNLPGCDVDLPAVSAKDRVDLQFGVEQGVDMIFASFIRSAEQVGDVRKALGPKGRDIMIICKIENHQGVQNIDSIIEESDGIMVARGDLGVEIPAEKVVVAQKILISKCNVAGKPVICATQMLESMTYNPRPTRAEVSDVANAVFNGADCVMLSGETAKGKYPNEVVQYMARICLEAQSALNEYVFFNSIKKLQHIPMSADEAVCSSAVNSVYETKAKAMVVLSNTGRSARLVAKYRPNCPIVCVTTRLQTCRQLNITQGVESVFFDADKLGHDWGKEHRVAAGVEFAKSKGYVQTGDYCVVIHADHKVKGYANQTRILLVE
Chain of Pyruvate kinase PKM (Homo sapiens) (P14618 whole entry, looked up): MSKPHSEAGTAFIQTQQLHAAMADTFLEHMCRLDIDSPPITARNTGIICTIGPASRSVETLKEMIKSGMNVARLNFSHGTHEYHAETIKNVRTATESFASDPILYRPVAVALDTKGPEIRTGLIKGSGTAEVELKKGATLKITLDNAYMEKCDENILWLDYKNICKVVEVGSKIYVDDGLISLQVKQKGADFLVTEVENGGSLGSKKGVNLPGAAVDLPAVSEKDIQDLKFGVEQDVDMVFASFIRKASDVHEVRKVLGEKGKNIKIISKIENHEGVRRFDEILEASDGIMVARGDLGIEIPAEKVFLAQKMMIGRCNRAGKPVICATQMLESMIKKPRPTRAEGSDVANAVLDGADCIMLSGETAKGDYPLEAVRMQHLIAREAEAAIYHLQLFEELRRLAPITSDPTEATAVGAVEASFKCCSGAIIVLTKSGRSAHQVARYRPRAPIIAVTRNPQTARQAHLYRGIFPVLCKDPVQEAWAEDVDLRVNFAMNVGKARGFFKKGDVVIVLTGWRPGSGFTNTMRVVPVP

COc1ccccc1NC(=O)Nc1nc(-c2cccnc2)nc2ccccc12
active: Potency [2] 2.51 µM
-29%: max response ([17]; measured here: lipid channel max response)
inactive: activity change, negative = inhibition [1] 12.1% | activity change, negative = inhibition [3] 4.7% | activity, negative = inhibition [4] 4.21% | Potency [5] > 46 µM | Potency [6] > 46 µM | Potency [7] | Potency [8] | outcome [9] | Potency [10] | Potency [11] | Potency [12] | Potency [13] | outcome [14] | outcome [15] | outcome [16] | activity change, negative = inhibition ([17]; at 57.5 µM (top of the series)) -0.716%
-30.6%: max response ([17]; measured here: cell count channel max response)

Source: PubChem BioAssay (NCATS)
